Data reported in PubChem BioAssay AID463173 (ICCB-Longwood Screening Facility, Harvard Medical School, 2010).
The whole screen tested about 52,000 compounds, of which about 1,700 (3.3%) were called active. No stated cut-off is given here; in the data, active means survival mostly below about 52% (no sharp cut-off); inactive means mostly above about 56%. For the sample, actives were picked, then their nearest neighbours and some compounds at random.

Each compound was assayed on Wild type (assay: growth inhibition of S. aureus wild type versus tarO mutant, primary screen, teichoic acid synthesis inhibitors, RN4220, OD600 (AID 463173)). Conditions: S. aureus RN4220 wild type/DeltatarO growth, OD600, 18 h, stronger effect = lower value, screened at 18.75 µg/mL (by protocol).
O=C(COc1ccc(F)cc1)Nc1cccc(OCc2cc(=O)n3ccccc3n2)c1 was tested, and the survival was 73% (inactive). In the case of Cc1cccc(NC(=O)CCn2cnnn2)c1C, the survival was 71% (inactive). In the case of CCc1ccc(OC(C)C(=O)N2CCC(c3nc4ccccc4o3)CC2)cc1 (centres undefined), the survival was 92% (inactive). For COc1cc(C2C(=O)N(C3CCCCC3)CC(=O)N2CCC2=CCCCC2)ccc1OC(C)C (centres undefined), the survival was 135% (inactive). With COC(=O)c1sc2cccc(F)c2c1S(=O)(=O)Nc1cc(OC)cc(OC)c1 the survival was 0% (active). With N#Cc1ccccc1NC(=O)Cn1cnc2onc(-c3cccc(F)c3)c2c1=O the survival was 105% (inactive). In the case of Oc1ccc(Br)cc1C=Nc1cccc(-c2nc3ccccc3o2)c1, the survival was 111% (inactive). With CCN(c1ncnc2c1cnn2-c1cc(Cl)ccc1C)C1CCCCC1 the survival was 80% (inactive). With COc1cccc(CNC(=O)Cn2c(=O)nc(-c3ccccc3F)c3cc(Cl)ccc32)c1 the survival was 82% (inactive). CCOc1ccc(C(=O)NCCc2sc(-c3ccc(C)cc3)nc2C)cc1 was tested, and the survival was -3% (active). In the case of O=S(=O)(c1cccc2nsnc12)N(CCOc1ccccc1)C1CCCCC1, the survival was 99% (inactive). With Fc1ccc(-c2noc3ncnc(NCc4cccc(Cl)c4)c23)cc1 the survival was 55% (inactive). With CCCCSc1nc(-c2cccc(OC)c2)nc2c1Cc1c(CO)cnc(C)c1O2 the survival was 86% (inactive). With COc1cc(C(=O)N2CC(=O)Nc3ccc(C)cc3C2c2ccc(F)cc2)cc(OC)c1OC (centres undefined) the survival was 147% (inactive). Cc1ccc(-n2ncc(C(=O)N3CCN(Cc4ccccc4)CC3)c2C2CCN(C(=O)OC(C)(C)C)CC2)cc1 was tested, and the survival was 124% (inactive). CCOC(=O)c1cc2occc2n1C(C)C(=O)OCC (centres undefined) was tested, and the survival was 95% (inactive). With Cc1ccc(CNC(=O)c2ccc(CSCc3ccc(Cl)cc3)o2)cc1 the survival was 85% (inactive). With O=C(O)C1CCN(C(=O)c2ccc(-c3ccccc3)cc2)CC1 the survival was 116% (inactive). COC(=O)c1c(C)oc2ccc(N(C(=O)c3ccncc3)S(=O)(=O)c3cc(C)c(C)cc3C)cc12 was tested, and the survival was 77% (inactive). Cc1ccc2sc(N3CCN(C(=O)CCS(=O)(=O)c4ccc(F)cc4)CC3)nc2c1C was tested, and the survival was 82% (inactive). Cc1cccc(NC(=O)CSc2nnc(C)c(=O)[nH]2)c1 was tested, and the survival was 101% (inactive). O=S(=O)(Nc1ccc(-c2ccc(N3CCCCC3)nn2)cc1)c1ccc(OC(F)(F)F)cc1 was tested, and the survival was 72% (inactive). In the case of CC(C)CCNC(=O)Cn1cc(S(=O)(=O)Cc2ccc(F)cc2)c2ccccc21, the survival was 91% (inactive). For Cn1cc(CN(C(=O)Nc2ccccc2)C2CCCCC2)c2ccccc21, the survival was -1% (active). With COCCCn1c(SCc2ccccc2F)nc2c(sc3ccccc32)c1=O the survival was 98% (inactive). For CCOc1cccc(CNc2ccc(O)cc2)c1OCc1ccccc1Cl, the survival was 54% (inactive). CC1Cc2cc(S(=O)(=O)N(C)c3ccc(Br)cc3)ccc2N1C(=O)C1CC1 (centres undefined) was tested, and the survival was 106% (inactive). With Cc1ccc(NC(=O)C(=O)NCCc2sc(-c3ccc(Cl)cc3)nc2C)cc1C the survival was 126% (inactive). COc1ccc(-c2nn(-c3ccccc3)cc2C(=O)Nc2ccccc2OC)cc1 was tested, and the survival was 3% (active). For Cc1nn(-c2ccccc2)c2sc(C(=O)Nc3cccc(Br)c3)cc12, the survival was 36% (inactive). In the case of Cc1ccc(C)c(NC(=O)c2nnn(CC(=O)Nc3cccc(C)c3C)c2N)c1, the survival was 88% (inactive). In the case of O=C(CC1N=C2c3ccccc3N=C(SCC(=O)Nc3cccc(Cl)c3)N2C1=O)NCc1cccs1 (centres undefined), the survival was 82% (inactive). CCc1c(C)nc2nc(-c3ccccc3)nn2c1NCc1ccc(C)cc1 was tested, and the survival was -1% (active). For CCSc1nc2sc3c(c2c(=O)n1-c1ccc(C)c(Cl)c1)CCN(C(C)=O)C3, the survival was 70% (inactive). COc1cccc(C2C=C(c3ccc(C)c(C)c3)Nc3nnnn32)c1OC (centres undefined) was tested, and the survival was 71% (inactive). In the case of Clc1ccccc1C(c1nnnn1Cc1ccco1)N1CCN(Cc2ccco2)CC1 (centres undefined), the survival was 111% (inactive). CCCc1ccc(OC(C)C(=O)Nc2sc3c(c2C(=O)OC)CCCCC3)cc1 (centres undefined) was tested, and the survival was -2% (active). With Cc1cccc(C(=O)Nc2ccc(N3CC=C(c4ccccc4C)CC3)c(C(=O)O)c2)c1 the survival was 66% (inactive). In the case of CCOc1ccc(Cn2c(CNS(=O)(=O)c3ccc([N+](=O)[O-])cc3)nc3cccnc32)cc1, the survival was 87% (inactive). O=C(Nc1ccc(F)c(Cl)c1)N1CCN(C(=O)c2nsc3ccccc23)CC1 was tested, and the survival was 70% (inactive). In the case of COc1ccc(CNC(=O)Cc2c(C(=O)O)c(C)cn2C)cc1, the survival was 83% (inactive). CC(=O)c1c(C)oc2ccc(NS(=O)(=O)c3ccc(C(C)C)cc3)cc12 was tested, and the survival was 86% (inactive). In the case of COc1ccc(-c2csc3ncnc(Nc4cccc(OC)c4)c23)cc1, the survival was 73% (inactive). In the case of Oc1c(C(c2ccccc2)N2CCN(Cc3ccccc3)CC2)sc2nc(-c3ccco3)nn12 (centres undefined), the survival was 10% (active). CC1(C)O[C@H]2[C@@H](O1)[C@@H](C(=O)Nc1ccc(F)c(F)c1)O[C@@H]1OC(C)(C)O[C@@H]12 was tested, and the survival was 106% (inactive). For COc1ccc(C2=C(Nc3ccc(Br)c(C)c3)c3ccccc3C2=O)cc1, the survival was 20% (active). For CCn1c(C(=O)N2CCC(C(=O)N3CCN(c4ccc(OC)cc4)CC3)CC2)cc2sccc21, the survival was 62% (inactive). Cc1ccccc1Nc1nc(N)c(C(=O)c2ccccc2Cl)s1 was tested, and the survival was 101% (inactive). For Cc1ccc2c(c1)c1c3n2CCN(C(=O)c2ccc(C(F)(F)F)cc2)C3CCC1 (centres undefined), the survival was 49% (inactive). In the case of CCCCn1c(COc2cccc(OC)c2)nc2ccccc21, the survival was 88% (inactive). For CCCOc1ccc(CNC(=O)c2ccc(-n3c(C)cc4c3CCC(C)C4)cc2)cc1 (centres undefined), the survival was 113% (inactive). With Cc1ccc(S(=O)(=O)C2(C(=O)Nc3ccc(C)c(Cl)c3)CC2)cc1 the survival was 4% (active). For CC(C)(C)c1cc(-c2ccccc2)n[nH]1, the survival was 132% (inactive). With COc1cccc(NC(=O)C2CCC(CNS(=O)(=O)c3ccc4c(c3)CC(C)N4C(C)=O)CC2)c1 (centres undefined) the survival was 95% (inactive). For Cc1ccc(CNC(=O)CN2CCN(Cc3ccc(F)cc3Cl)C2=O)cc1, the survival was 81% (inactive). For COc1ccc2c(c1)Cc1sc(NC(=O)c3cccc(F)c3)nc1-2, the survival was 69% (inactive). CCOC(=O)c1ccc2ncc(C(=O)OCC)c(Nc3ccc(C)c(Br)c3)c2c1 was tested, and the survival was 72% (inactive). CCOC(=O)c1ccccc1NC(=O)CCc1nc(-c2ccc(C)cc2)no1 was tested, and the survival was 27% (inactive). With O=C(NCCc1ccccc1)c1ccc2c(c1)N(Cc1ccc(F)cc1)C(=O)CS2 the survival was 88% (inactive). With Cc1ccc(-c2nc3ncccc3o2)cc1NC(=O)COc1ccc(C(C)C)cc1 the survival was 11% (active). Fc1cc(Br)ccc1Nc1c2c(nc3nc(-c4cccs4)nn13)CCCC2 was tested, and the survival was 0% (active). For O=C(c1cc(-c2cccc(Cl)c2)on1)N1CCN(c2ccccc2)CC1, the survival was 4% (active). With Cc1ccc(-n2c(C)cc(CO)c2C)cc1 the survival was 100% (inactive). For COCc1[nH]nc2c1C(c1ccccc1C(F)(F)F)C(C#N)=C(N)O2 (centres undefined), the survival was 114% (inactive). COc1ccc(NS(=O)(=O)c2ccc3[nH]c4c(c3c2)CCCC4)c(OC)c1 was tested, and the survival was 99% (inactive). With CCOC(=O)c1c(NC(=O)COc2cccc(C)c2C)sc(C(C)=O)c1C the survival was 130% (inactive). For CCS(=O)(=O)Nc1ccc(-c2cn3ccsc3n2)cc1, the survival was -1% (active). For COc1ccccc1OC(C)C(=O)NCC1(N2CCOCC2)CCCCC1 (centres undefined), the survival was 87% (inactive). For Cc1c(Cl)cccc1-n1c(SCC(=O)NCc2ccccc2)nc2n[nH]c(C)c2c1=N, the survival was 134% (inactive). For COc1ccc(NS(=O)(=O)c2ccc3nc(-c4ccccc4)[nH]c3c2)cc1, the survival was 81% (inactive). With CCc1ccc(CNC(=O)CCCn2ccc3cc(S(=O)(=O)N4CCCC4)ccc32)cc1 the survival was 63% (inactive). With CCc1ccc(NC(=O)CC2C(=O)N(c3ccc(Cl)cc3)C(=O)N2Cc2cccs2)cc1 (centres undefined) the survival was 47% (inactive). COc1ccc(-c2nc(S(=O)(=O)c3ccc(C)cc3)c(N3CCCCC3)o2)cc1 was tested, and the survival was 63% (inactive). CCc1ccc(OCC(=O)Nc2ccc(Cl)c(-c3nc4cc(C)cc(C)c4o3)c2)cc1 was tested, and the survival was 51% (inactive). For CCc1ccc(OC(C)c2nc(-c3ccc(-n4cccc4)cc3)no2)cc1 (centres undefined), the survival was -4% (active). CCCCNc1nc2c(c(=O)n(Cc3ccc(Cl)c(Cl)c3)c(=O)n2C)n1C was tested, and the survival was 1% (active). O=C(CSc1nc2c([nH]c3ccccc32)c(=O)n1-c1ccccc1)Nc1ccc2c(c1)OCCO2 was tested, and the survival was 87% (inactive). CCc1nc2ccccc2n1CCCCOc1cccc(C)c1 was tested, and the survival was 12% (active). In the case of Cc1cc(C)c(NC(=O)Cn2c(=O)n(CCC(=O)N3CCc4ccccc4C3)c(=O)c3ccccc32)c(C)c1, the survival was 83% (inactive). For CCOC(=O)CNc1ncnc2c1nnn2C, the survival was 22% (inactive). With CCOC(=O)c1cnc2c(ccc3ccccc32)c1Nc1ccccc1O the survival was 74% (inactive). For CCOC(=O)CNC(=O)N1CCN(S(=O)(=O)c2ccc3c(ccn3C)c2)CC1, the survival was 0% (active). With Cc1ccc(Cl)cc1-n1c(CCC(=O)O)ccc1-c1cccs1 the survival was 64% (inactive). Cc1c(Cl)cccc1NC(=O)CC(c1ccc(F)cc1)N1Cc2ccccc2C1=O (centres undefined) was tested, and the survival was 10% (active). For Cc1ccccc1C(=O)N(Cc1nc(-c2ccc(Cl)cc2)no1)C(C)C, the survival was 86% (inactive). Cc1nn(-c2ccccc2)c2sc(C(=O)Nc3ccc(Br)cc3)cc12 was tested, and the survival was 52% (inactive). For Cc1ccc(S(=O)(=O)c2nc(-c3ccco3)oc2SCC(C)C)cc1, the survival was 39% (inactive). With CCCSc1nc2sc3c(c2c(=O)n1-c1ccc(C)c(Cl)c1)CCN(C(C)=O)C3 the survival was 87% (inactive). In the case of CCOC(=O)C1CCCN(c2c(C(=O)c3ccc(C)cc3)cnc3ccc(OCC)cc23)C1 (centres undefined), the survival was 2% (active). In the case of CCc1ccc(CNCc2c(C(=O)O)n(Cc3cccc(F)c3)c3cc(OC)ccc23)cc1, the survival was 63% (inactive). Cc1ccc(CNc2ncnc3c2nnn3C)cc1 was tested, and the survival was 49% (inactive). For Cc1ccccc1N(C)S(=O)(=O)c1nnc(NC(=O)c2ccccc2F)s1, the survival was 33% (inactive). In the case of COc1ccc(OC)c(CNC(=O)c2cc(=O)[nH]c3ccc(S(=O)(=O)N4CCCCC4C)cc23)c1 (centres undefined), the survival was 1% (active). With Cc1ccc(C)c(N2CCN(C(=O)C3CCN(c4nc(-c5ccc(C(C)C)cc5)no4)CC3)CC2)c1 the survival was 87% (inactive).
